Experimental data published in the supplement of paper PMC8728848.
This excerpt belongs to a sample that is enriched for the strongest signals.

Legend:
Assay in all cases: glycan array binding signal (z-score within array); higher = stronger binding
Details in all cases: glycan notation: IUPAC condensed, linker removed
[1] = target: Fuc(a1-2)Gal(b1-3)GalNAc(b1-3)Gal
Procedure, shortened: (§1)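 Arrays were curated from the Consortium for Functional Glycomics database, 3228 in total, and kept only where the protein sequence was available. Binding is expressed as a within-array Z-score. This score was averaged across arrays of the same protein sequence at different concentrations or buffers and across linkers, and negative values can be read as non-binding.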

[2] = target: Fuc(a1-2)Gal(b1-4)Fuc(a1-3)]GlcNAc(b1-2)Man(a1-3)[Fuc(a1-2)Gal(b1-4)[Fuc(a1-3)]GlcNAc(b1-2)Man(a1-6)]Man(b1-4)GlcNAc(b1-4)GlcNAc
Procedure, shortened: as §1

[3] = target: Fuc(a1-2)[Gal(a1-3)]Gal(b1-4)GlcNAc(b1-3)GalNAc
Procedure, shortened: as §1

[4] = target: Fuc(a1-2)[GalNAc(a1-3)]Gal(b1-3)GalNAc(a1-3)[Fuc(a1-2)]Gal(b1-4)GlcNAc
Procedure, shortened: as §1

[5] = target: Fuc(a1-2)[GalNAc(a1-3)]Gal(b1-4)GlcNAc(b1-3)Gal(b1-4)GlcNAc(b1-3)Gal(b1-4)GlcNAc
Procedure, shortened: as §1

[6] = target: Fuc(a1-3)[Gal(b1-4)]GlcNAc(b1-2)Man
Procedure, shortened: as §1

Gal(a1-3)Gal(b1-3)GlcNAc = target: Gal(a1-3)Gal(b1-3)GlcNAc
Procedure, shortened: as §1

[7] = target: Gal(a1-3)Gal(b1-4)[Fuc(a1-3)]GlcNAc(b1-2)Man(a1-3)[Gal(a1-3)Gal(b1-4)[Fuc(a1-3)]GlcNAc(b1-2)Man(a1-6)]Man(b1-4)GlcNAc(b1-4)GlcNAc
Procedure, shortened: as §1

[8] = target: Gal(b1-3)GalNAc(a1-3)[Fuc(a1-2)]Gal(b1-4)GlcNAc
Procedure, shortened: as §1

[9] = target: Gal(b1-3)GlcNAc(b1-2)Man(a1-3)[Gal(b1-3)GlcNAc(b1-2)Man(a1-6)]Man(b1-4)GlcNAc(b1-4)[Fuc(a1-6)]GlcNAc
Procedure, shortened: as §1

[10] = target: Gal(b1-3)GlcNAc(b1-3)Gal(b1-4)Glc
Procedure, shortened: as §1

[11] = target: Gal(b1-3)GlcNAc(b1-3)Gal(b1-4)GlcNAc(b1-6)[Gal(b1-3)GlcNAc(b1-3)]Gal(b1-4)Glc
Procedure, shortened: as §1

[12] = target: Gal(b1-3)GlcNAc(b1-3)Gal(b1-4)[Fuc(a1-3)]GlcNAc(b1-6)[Gal(b1-3)GlcNAc(b1-3)]Gal(b1-4)Glc
Procedure, shortened: as §1

[13] = target: Gal(b1-3)[Fuc(a1-4)]GlcNAc(b1-2)Man
Procedure, shortened: as §1

[14] = target: Gal(b1-4)GlcNAc(b1-2)Man(a1-3)Man(b1-4)GlcNAc(b1-4)GlcNAc
Procedure, shortened: as §1

[15] = target: Gal(b1-4)GlcNAc(b1-2)Man(a1-3)[GlcNAc(b1-4)][Gal(b1-4)GlcNAc(b1-2)Man(a1-6)]Man(b1-4)GlcNAc(b1-4)GlcNAc
Procedure, shortened: as §1

[16] = target: Gal(b1-4)GlcNAc(b1-3)Gal(b1-4)GlcNAc(b1-3)Gal(b1-4)GlcNAc(b1-3)Gal(b1-4)GlcNAc(b1-2)Man(a1-3)[Gal(b1-4)GlcNAc(b1-3)Gal(b1-4)GlcNAc(b1-3)Gal(b1-4)GlcNAc(b1-3)Gal(b1-4)GlcNAc(b1-2)Man(a1-6)]Man(b1-4)GlcNAc(b1-4)GlcNAc
Procedure, shortened: as §1

Gal3S(b1-4)Glc6S = target: Gal3S(b1-4)Glc6S
Procedure, shortened: as §1

[17] = target: Gal3S(b1-4)[Fuc(a1-3)]Glc6S
Procedure, shortened: as §1

Gal3S6S(b1-4)GlcNAc6S = target: Gal3S6S(b1-4)GlcNAc6S
Procedure, shortened: as §1

Gal6P(b1-4)GlcNAc = target: Gal6P(b1-4)GlcNAc
Procedure, shortened: as §1

Gal6S(b1-3)GlcNAc6S = target: Gal6S(b1-3)GlcNAc6S
Procedure, shortened: as §1

[18] = target: GalNAc(b1-3)Gal(a1-4)Gal(b1-4)GlcNAc
Procedure, shortened: as §1

GalNAc(b1-4)Gal(b1-4)Glc = target: GalNAc(b1-4)Gal(b1-4)Glc
Procedure, shortened: as §1

[19] = target: GlcNAc(a1-4)Gal(b1-4)GalNAc
Procedure, shortened: as §1

[20] = target: GlcNAc(a1-4)Gal(b1-4)GlcNAc(b1-3)Gal(b1-4)GlcNAc
Procedure, shortened: as §1

[21] = target: Man(a1-2)Man(a1-2)Man(a1-6)[Man(a1-3)]Man
Procedure, shortened: as §1

Neu5Ac(a2-3)Gal = target: Neu5Ac(a2-3)Gal
Procedure, shortened: as §1

[22] = target: Neu5Ac(a2-3)Gal(b1-3)GlcNAc(b1-2)Man(a1-3)[Neu5Ac(a2-3)Gal(b1-3)GlcNAc(b1-2)Man(a1-6)]Man(b1-4)GlcNAc(b1-4)GlcNAc
Procedure, shortened: as §1

[23] = target: Neu5Ac(a2-3)Gal(b1-4)GlcNAc(b1-2)[Neu5Ac(a2-3)Gal(b1-4)GlcNAc(b1-4)]Man(a1-3)[GlcNAc(b1-4)][Neu5Ac(a2-3)Gal(b1-4)GlcNAc(b1-2)[Neu5Ac(a2-3)Gal(b1-4)GlcNAc(b1-6)]Man(a1-6)]Man(b1-4)GlcNAc(b1-4)GlcNAc
Procedure, shortened: as §1

[24] = target: Neu5Ac(a2-3)Gal(b1-4)[Fuc(a1-3)]GlcNAc(b1-3)GalNAc
Procedure, shortened: as §1

[25] = target: Neu5Ac(a2-3)Gal6S(b1-4)GlcNAc
Procedure, shortened: as §1

[26] = target: Neu5Ac(a2-3)[GalNAc(b1-4)]Gal(b1-4)Glc
Procedure, shortened: as §1

[27] = target: Neu5Ac(a2-6)Gal(b1-4)GlcNAc(b1-2)Man(a1-3)[GlcNAc(b1-2)Man(a1-6)]Man(b1-4)GlcNAc(b1-4)GlcNAc
Procedure, shortened: as §1

[28] = target: Neu5Ac(a2-6)Gal(b1-4)GlcNAc(b1-2)Man(a1-6)[Gal(b1-4)GlcNAc(b1-2)Man(a1-3)]Man(b1-4)GlcNAc(b1-4)GlcNAc
Procedure, shortened: as §1

[29] = target: Neu5Ac(a2-6)Gal(b1-4)GlcNAc(b1-3)Gal(b1-4)GlcNAc(b1-3)Gal(b1-4)GlcNAc(b1-2)Man(a1-3)[Neu5Ac(a2-6)Gal(b1-4)GlcNAc(b1-3)Gal(b1-4)GlcNAc(b1-3)Gal(b1-4)GlcNAc(b1-2)Man(a1-6)]GalNAc
Procedure, shortened: as §1

[30] = target: Neu5Ac(a2-6)Gal(b1-4)GlcNAc(b1-6)[Gal(b1-3)GlcNAc(b1-3)]Gal(b1-4)Glc
Procedure, shortened: as §1

[31] = target: Neu5Ac(b2-6)Gal(b1-4)GlcNAc
Procedure, shortened: as §1

[32] = target: Neu5Gc(a2-3)Gal(b1-3)GlcNAc
Procedure, shortened: as §1

Neu5Gc(a2-3)Gal(b1-4)Glc = target: Neu5Gc(a2-3)Gal(b1-4)Glc
Procedure, shortened: as §1

[33] = target: Neu5Gc(a2-8)Neu5Ac(a2-3)Gal(b1-4)GlcNAc
Procedure, shortened: as §1

[34] = target: Neu5Gc(a2-8)Neu5Gc(a2-3)Gal(b1-4)GlcNAc(b1-3)Gal(b1-4)GlcNAc
Procedure, shortened: as §1

B1: Clec2 (Mus musculus), Q9JL99 (protein)
chain: MQDEDGYITLNIKPRKQALSSAEPASSWWRVMALVLLISSMGLVVGLVALGIMSVTQQKYLLAEKENLSATLQQLAKKFCQELIRQSEIKTKSTFEHKCSPCATKWRYHGDSCYGFFRRNLTWEESKQYCTEQNATLVKTASQSTLDYIAERITSVRWIGLSRQNSKKDWMWEDSSVLRKNGINLSGNTEENMNCAYLHNGKIHPASCKERHYLICERNAGMTRVDQLL
[1]
  glycan array binding signal (z-score): 9.47
[2]
  glycan array binding signal (z-score): 3.96
[3]
  glycan array binding signal (z-score): -0.063
[4]
  glycan array binding signal (z-score): -0.388
[5]
  glycan array binding signal (z-score): -0.74
[6]
  glycan array binding signal (z-score): 0.349
Gal(a1-3)Gal(b1-3)GlcNAc
  glycan array binding signal (z-score): 3
[7]
  glycan array binding signal (z-score): 6.06
[8]
  glycan array binding signal (z-score): -0.939
[9]
  glycan array binding signal (z-score): -0.411
[10]
  glycan array binding signal (z-score): 0.433
[11]
  glycan array binding signal (z-score): -0.864
[12]
  glycan array binding signal (z-score): -0.993
[13]
  glycan array binding signal (z-score): 3.5
[14]
  glycan array binding signal (z-score): -0.472
[15]
  glycan array binding signal (z-score): -0.464
[16]
  glycan array binding signal (z-score): -0.166
Gal3S(b1-4)Glc6S
  glycan array binding signal (z-score): 3.71
[17]
  glycan array binding signal (z-score): 1.03
Gal3S6S(b1-4)GlcNAc6S
  glycan array binding signal (z-score): 4.08
Gal6P(b1-4)GlcNAc
  glycan array binding signal (z-score): 3.62
Gal6S(b1-3)GlcNAc6S
  glycan array binding signal (z-score): 3.2
[18]
  glycan array binding signal (z-score): 0.28
GalNAc(b1-4)Gal(b1-4)Glc
  glycan array binding signal (z-score): 1.12
[19]
  glycan array binding signal (z-score): -0.598
[20]
  glycan array binding signal (z-score): -0.749
[21]
  glycan array binding signal (z-score): -0.215
Neu5Ac(a2-3)Gal
  glycan array binding signal (z-score): 0.604
[22]
  glycan array binding signal (z-score): 3.51
[23]
  glycan array binding signal (z-score): -0.711
[24]
  glycan array binding signal (z-score): 0.837
[25]
  glycan array binding signal (z-score): 0.844
[26]
  glycan array binding signal (z-score): -0.342
[27]
  glycan array binding signal (z-score): -0.833
[28]
  glycan array binding signal (z-score): -0.707
[29]
  glycan array binding signal (z-score): 4.45
[30]
  glycan array binding signal (z-score): -0.654
[31]
  glycan array binding signal (z-score): 0.023
[32]
  glycan array binding signal (z-score): -0.366
Neu5Gc(a2-3)Gal(b1-4)Glc
  glycan array binding signal (z-score): -0.112
[33]
  glycan array binding signal (z-score): -0.442
[34]
  glycan array binding signal (z-score): -0.34
